AI-2 QS modul = Vibrio harveyi AI-2 quorum sensing modulators, primary screen, JMH597 strain, luminescence/OD600 ratio | activity change, % at 7.5 µM | Vibrio harveyi JMH597 AI-2 luminescence/OD600 ratio, 9 h; active compounds read low; strain lacks LuxN and CqsS sensors; 0 = neutral-control median | AID 2094, 2009 | hit rate 0.4% among 300,000; in the data active means activity change below about -75%, passing the limit was not always enough;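 further: luminescence divided by OD600 gain over 9 h not by final OD600 alone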
ALR H2O2 inh = inhibitors of human ALR sulfhydryl oxidase, primary screen, biochemical, H2O2 detection, HRP-luminol luminescence, single point | FAD-linked sulfhydryl oxidase ALR (Homo sapiens), P55789 | hit rate 3.8% among 290,000 | purified ALR, DTT oxidation | inhibition, % (no concentration beside the values) | AID 485317, 2010;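 active means mean replicate inhibition above about 79%, with every replicate also reaching it, limit read from the data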
CHT PAM = CHT positive allosteric modulators, primary screen, cell-based, membrane potential dye, choline EC20; High affinity choline transporter 1 (Homo sapiens), Q9GZV3; CHT-expressing cells; active compounds read high; LV-AA mutant CHT in HEK293 cells; B-score at 10 µM; hit rate 0.49% among 310,000;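 active means initial fluorescence not abnormally high and integrated response B-score, plate-corrected, over 3 SD above library mean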
Target sequence (Q9GZV3 whole entry, looked up): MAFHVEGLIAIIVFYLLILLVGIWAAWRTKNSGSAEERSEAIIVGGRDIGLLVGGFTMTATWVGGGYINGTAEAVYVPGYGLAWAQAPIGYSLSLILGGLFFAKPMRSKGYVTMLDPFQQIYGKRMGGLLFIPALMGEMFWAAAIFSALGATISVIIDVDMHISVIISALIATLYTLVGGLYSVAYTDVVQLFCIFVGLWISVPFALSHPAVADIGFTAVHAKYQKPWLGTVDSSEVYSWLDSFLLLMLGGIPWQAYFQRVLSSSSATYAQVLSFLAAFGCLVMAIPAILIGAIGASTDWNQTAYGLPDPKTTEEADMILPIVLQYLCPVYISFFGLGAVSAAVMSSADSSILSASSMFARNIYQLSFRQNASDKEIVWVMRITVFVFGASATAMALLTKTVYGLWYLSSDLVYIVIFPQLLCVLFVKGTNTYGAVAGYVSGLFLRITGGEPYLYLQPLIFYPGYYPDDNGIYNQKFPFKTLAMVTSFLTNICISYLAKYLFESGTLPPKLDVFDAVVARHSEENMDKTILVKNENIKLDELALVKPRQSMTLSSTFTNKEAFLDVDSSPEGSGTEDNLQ
CHT block = inhibitors of human choline transporter CHT | High affinity choline transporter 1 (Homo sapiens), Q9GZV3 | CHT-expressing cells, membrane potential dye, choline response; active compounds read low | B-score at 10 µM | hit rate 0.86% among 310,000;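 active means B-score over 3 SD under the library average, and starting fluorescence ratio not unusually high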;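 further: choline stimulus applied at its EC90 after an EC20 pre-addition; B-score computed on integrated fluorescence ratio after choline addition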
PREPL inh = PREPL enzyme inhibitors, primary screen, biochemical, fluorescence polarization | hit rate 0.68% among 320,000 | inhibition, % at 5.96 µM | recombinant PREPL, fluorescence polarization activity-based probe | Prolyl endopeptidase-like (Homo sapiens), Q4J6C6; in the data active means inhibition above about 43%;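 further: 0% = enzyme with DMSO and 100% = wells lacking enzyme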
Starred values were filed as active, the others as inactive. Only some compounds are listed: those with a hit (about 5% of all), similar ones and a draw of the others.

`CCOc1ccc(C2=Nn3c(nnc3-c3ccccc3OC)SC2)cc1` gave AI-2 QS modul -1, CHT PAM inactive, CHT block -5.3* and PREPL inh 4.
CCS(=O)(=O)c1nn2c(N)c(/C=C3/C=CC(=O)C(OC)=C3)c(=O)nc2s1 was read as AI-2 QS modul 9, ALR H2O2 inh 100*, CHT PAM inactive, CHT block inactive and PREPL inh 3.
COc1ccc(NC2CCCN(C(=O)c3cc4ncccn4n3)C2)cc1 (stereo not given) was read as AI-2 QS modul 19, ALR H2O2 inh 100*, CHT PAM inactive, CHT block inactive and PREPL inh 4.
COc1cc(C(=O)NCC(c2cccnc2)N2CCN(c3ccccc3)CC2)cc(OC)c1OC (stereo not given) was read as AI-2 QS modul 16, ALR H2O2 inh 99*, CHT PAM inactive, CHT block inactive and PREPL inh 8.
Screening O=C(NC1CCCN(CCc2ccccc2)C1)c1c(F)cccc1F (stereo not given) returned AI-2 QS modul 12, ALR H2O2 inh -2, CHT PAM inactive, CHT block inactive and PREPL inh -13.
Cc1ccc(S(=O)(=O)/N=C2/NC(=O)/C(=C\c3cc(Br)cc(Br)c3O)S2)cc1 was read as AI-2 QS modul -54, ALR H2O2 inh 99*, CHT PAM inactive and CHT block inactive.
Screening O=S(=O)([N-]c1nc2ccccc2nc1-n1cc[n+](Cc2ccccc2)c1)c1ccc(Cl)cc1 returned AI-2 QS modul 24, ALR H2O2 inh -5, CHT PAM inactive, CHT block inactive and PREPL inh 9.
For Cn1c(CSCc2ccc(Cl)cc2)n[nH]c1=S the results were AI-2 QS modul -24, ALR H2O2 inh 94*, CHT PAM inactive, CHT block inactive and PREPL inh -6.
CC1CC(C)CN(C(=O)c2cccc(N3C(=O)c4ccccc4C3=O)c2)C1 (stereo not given) was read as PREPL inh 0.
`COc1cc(SC#N)ccc1N=Cc1c(C)[nH]n(-c2cccc3ccccc23)c1=O` gave AI-2 QS modul 10, ALR H2O2 inh 99*, CHT PAM inactive, CHT block inactive and PREPL inh 8.
Screening Cc1ccnc(NC(=O)Nc2ccc3c(c2)OCO3)c1 returned AI-2 QS modul 14, ALR H2O2 inh -7, CHT PAM inactive, CHT block inactive and PREPL inh 0.
CC1CCN(CCCCOc2ccccc2[N+](=O)[O-])CC1 was read as AI-2 QS modul 26, ALR H2O2 inh -3, CHT PAM inactive, CHT block inactive and PREPL inh 1.
`COc1cc(/C=N/Nc2ccccn2)ccc1O` gave AI-2 QS modul 27, ALR H2O2 inh 97*, CHT PAM inactive, CHT block inactive and PREPL inh -8.
For Cc1ccc2nc3c(c(Nc4cccc(O)c4)c2c1)CCC3 the results were AI-2 QS modul 22, ALR H2O2 inh 98*, CHT PAM inactive, CHT block inactive and PREPL inh -5.
O=C(NNC(=O)c1cc(-c2ccccc2)n(-c2ccccc2)n1)c1cccc([N+](=O)[O-])c1 was read as AI-2 QS modul 13, ALR H2O2 inh -2, CHT PAM inactive, CHT block inactive and PREPL inh -1.
`O=C(NCc1ccc2c(c1)OCO2)C1CC(=O)N(c2ccc(O)cc2)C1` (stereo not given) gave AI-2 QS modul 20, ALR H2O2 inh 99*, CHT PAM inactive, CHT block inactive and PREPL inh 0.
`COc1ccc2nc3n(c(=O)c2c1)-c1ccccc1C(=O)NC3Cc1ccccc1` (stereo not given) gave ALR H2O2 inh 2 and PREPL inh 5.
For COCCNC(=O)COC(=O)CSCc1nc2ccccc2s1 the results were AI-2 QS modul 11, ALR H2O2 inh 98*, CHT PAM inactive, CHT block inactive and PREPL inh 19.
For CCOP(=O)(OCC)C(Nc1ccc(C)cc1)c1ccco1 (stereo not given) the results were AI-2 QS modul 39, ALR H2O2 inh inconclusive, CHT PAM inactive, CHT block inactive and PREPL inh 5.
`CCN(CC)S(=O)(=O)c1ccc(N2CC(C(=O)NCc3ccc4c(c3)OCO4)CC2=O)cc1` (stereo not given) gave ALR H2O2 inh 0 and PREPL inh 13.
For C1=C(c2cc3ccccc3cn2)CCCC1 the results were ALR H2O2 inh -2 and PREPL inh -24.
`Cc1ccccc1NC(=O)CSc1nnc(C)c2ccccc12` gave ALR H2O2 inh 96*, CHT PAM inactive, CHT block inactive and PREPL inh 3.
For CC[N+](C)(C)CCN(Cc1ccc(Cl)cc1)c1ccccn1 the results were AI-2 QS modul -3, CHT PAM inactive, CHT block inactive and PREPL inh 0.
`Cc1ccc(NC(=O)CCCn2c(=S)[nH]c3ccsc3c2=O)cc1C` gave AI-2 QS modul 1, ALR H2O2 inh 84*, CHT PAM inactive, CHT block inactive and PREPL inh -4.
O=C(CCC(=O)Nc1ccc(Br)cc1)N/N=C/c1ccc(O)cc1 was read as AI-2 QS modul 6, ALR H2O2 inh 20, CHT PAM inactive, CHT block inactive and PREPL inh -3.
`O=C(O)/C=C/c1cn(Cc2ccccc2)nc1-c1ccc(Cl)cc1` gave AI-2 QS modul 11, ALR H2O2 inh 95*, CHT PAM inactive, CHT block inactive and PREPL inh -4.
`c1ccc(CCNc2nc(-c3cccnc3)cs2)cc1` gave AI-2 QS modul -1, ALR H2O2 inh -4, CHT PAM inactive, CHT block inactive and PREPL inh 49*.
For COc1ccc(N2CCN(C(=O)C3(S(=O)(=O)c4ccc(C)cc4)CC3)CC2)cc1 the results were AI-2 QS modul 24, ALR H2O2 inh 86*, CHT PAM inactive, CHT block inactive and PREPL inh -13.
Cc1cc(C(=O)CSc2ccc(F)cc2)cc(C)c1OC(=S)N(C)C was read as AI-2 QS modul 19, ALR H2O2 inh 2, CHT PAM inactive, CHT block inactive and PREPL inh 5.
For COc1ccc(CCSc2nnc(C3CCCCC3)n2N)cc1 the results were AI-2 QS modul 13, ALR H2O2 inh 96*, CHT PAM inactive, CHT block inactive and PREPL inh 14.
`CCOc1cc(CNc2ccc(N3CCOCC3)cc2)cc(Br)c1OCC` gave AI-2 QS modul 17, ALR H2O2 inh 99*, CHT PAM inactive, CHT block inactive and PREPL inh 12.
